Test results reported in the supplement of paper PMC9402605.
± gives the standard deviation of the averaged measurements.

tested on: Caenorhabditis elegans N2; assay: egg-laying rate relative to DMSO control (serotonin + nicotine background) (fraction of control); higher = more egg-laying; conditions: background: 12.3 mM serotonin + 7.7 mM nicotine; 60 µM; 1 h
Protocol: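 About 20 young-adult wild-type C. elegans (N2) per well in 96-well plates were exposed to 60 uM compound for 1 h at room temperature, either in M9 buffer (to find stimulators) or in 12.3 mM serotonin + 7.7 mM nicotine (NS, to find inhibitors). Eggs per worm per hour were counted by automated imaging and normalised to the mean of proximal DMSO control wells. Values average the primary screen and two retests of the worm-active (wactive) Egl modulators.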

**Q.** How did the egg-laying rate turn out when `Clc1ccc(-c2cn3ccsc3n2)cc1` [wact-1] was run?
**A.** Its egg-laying rate is 0.584 ± 0.24.

**Q.** How did the egg-laying rate turn out when `Brc1cccc(-c2cn3ccccc3n2)c1` [wact-435] was run?
**A.** The egg-laying rate was 0.712 ± 0.25.

**Q.** For `O=[N+]([O-])c1ccc(CSc2ccc(Cl)cc2)cc1` [wact-3], which egg-laying rate is on record?
**A.** The egg-laying rate was 0.473 ± 0.36.

**Q.** Which egg-laying rate does the source give for `CCCCOC(=O)Nc1ccc([N+](=O)[O-])cc1` [wact-419] here?
**A.** The egg-laying rate was 0.733 ± 0.18.

**Q.** How did the egg-laying rate turn out when `COc1ccc(C=Cc2ccccn2)cc1` [wact-622] was run?
**A.** Its egg-laying rate is 0.373 ± 0.18.

**Q.** Which egg-laying rate does the source give for `Cc1ccn2cc(-c3ccc(F)cc3)nc2c1` [wact-436] here?
**A.** The egg-laying rate was 0.478 ± 0.25.

**Q.** `CCSc1nnc(-c2ccc(Cl)cc2Cl)o1` [wact-4] was tested. Which egg-laying rate did it give?
**A.** Its egg-laying rate is 0.795 ± 0.052.

**Q.** How did the egg-laying rate turn out when `O=C(Nc1ccc(I)cc1)c1ccco1` [wact-27] was run?
**A.** Its egg-laying rate is 0.759 ± 0.099.

**Q.** Which egg-laying rate does the source give for `CCc1ccc(-c2cn3ccsc3n2)cc1` [wact-434] here?
**A.** The egg-laying rate was 0.474 ± 0.18.

**Q.** With `Ic1cccc(-c2nnc(-c3ccccc3)o2)c1` [wact-51] as the molecule, how does the egg-laying rate read?
**A.** Its egg-laying rate is 0.995 ± 0.094.

**Q.** For `Fc1ccc(-c2cn3ccsc3n2)cc1` [wact-433], which egg-laying rate is on record?
**A.** Its egg-laying rate is 0.471 ± 0.016.

**Q.** Which egg-laying rate does the source give for `c1ccc(CSc2nnc(-c3ccccc3)o2)cc1` [wact-38] here?
**A.** The egg-laying rate was 0.966 ± 0.24.

**Q.** How did the egg-laying rate turn out when `CCC1CCC(N2CCN(c3ccc([N+](=O)[O-])cc3)CC2)CC1` (stereo not given) [wact-6] was run?
**A.** The egg-laying rate was 0.999 ± 0.56.

**Q.** How did the egg-laying rate turn out when `Cc1ccccc1C(=O)NCCSC1CCCCC1` [wact-494] was run?
**A.** The egg-laying rate was 0.524 ± 0.2.

**Q.** `O=[N+]([O-])c1ccc(N2CCN(CC3CC4C=CC3C4)CC2)cc1` (stereo not given) [wact-46] was tested. Which egg-laying rate did it give?
**A.** Its egg-laying rate is 1.34 ± 0.22.

**Q.** With `Cc1ccccc1C(=O)NCCc1ccccc1` [wact-406] as the molecule, how does the egg-laying rate read?
**A.** The egg-laying rate was 0.394 ± 0.22.

**Q.** Which egg-laying rate does the source give for `Cc1ccc(-c2cnc(-c3ccncc3)o2)cc1` [wact-23] here?
**A.** The egg-laying rate was 0.55 ± 0.19.

**Q.** Which egg-laying rate does the source give for `c1csc(-c2cnc3ccccc3n2)c1` [wact-21] here?
**A.** Its egg-laying rate is 0.816 ± 0.081.

**Q.** Which egg-laying rate does the source give for `O=[N+]([O-])c1ccc(N2CCc3ccccc3C2)nc1` [wact-421] here?
**A.** The egg-laying rate was 0.435 ± 0.099.

**Q.** Which egg-laying rate does the source give for `O=C1CC(N2CCN(c3ccc([N+](=O)[O-])cc3)CC2)C(=O)N1c1ccccc1F` (stereo not given) [wact-56] here?
**A.** The egg-laying rate was 1.06 ± 0.17.

**Q.** `O=[N+]([O-])c1ccc(-n2ccc3ccccc32)cc1` [wact-213] was tested. Which egg-laying rate did it give?
**A.** Its egg-laying rate is 0.444 ± 0.061.

**Q.** For `O=[N+]([O-])c1ccc(N2CCN(CC3CCCCC3)CC2)cc1` [wact-45], which egg-laying rate is on record?
**A.** Its egg-laying rate is 0.994 ± 0.16.

**Q.** How did the egg-laying rate turn out when `O=[N+]([O-])c1ccc(N2CCN(CC3CC=CCC3)CC2)cc1` (stereo not given) [wact-47] was run?
**A.** The egg-laying rate was 1.13 ± 0.076.

**Q.** With `O=C(Nc1cccc(Cl)c1)N1CCN(c2ccc([N+](=O)[O-])cc2)CC1` [wact-31] as the molecule, how does the egg-laying rate read?
**A.** The egg-laying rate was 1.03 ± 0.29.

**Q.** How did the egg-laying rate turn out when `CCOc1ccc(C(=O)c2cccs2)cc1` [wact-471] was run?
**A.** Its egg-laying rate is 1.02 ± 0.22.
